From the supplement of paper PMC5662767
Structures can show the parent of a compound that is named as a salt.

Test system: Drosophila S2 cl14 SmoIP sensor cells
Experiment: normalized SmoIP GFP fluorescence (untreated unstimulated = 0%, untreated Hh-stimulated = 100%); higher = more Smo activation sensor fluorescence
Conditions: compound concentration: 2 uM, 24 h
[1] = stimulation: Hh conditioned medium (+Hh)
[2] = stimulation: mock conditioned medium (-Hh)
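Further: flow cytometry read-out as median GFP intensity of gated cells, compounds added 30 min before Hh-conditioned or mock medium, mock-treated cells serving as unstimulated baseline.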

SMILES	normalized SmoIP GFP fluorescence [1]	normalized SmoIP GFP fluorescence [2]
Fc1cc(F)c2c(c1)[C@H]1C=CC[C@H]1C(c1cccnc1)N2 (some centres not stated) [golgicide-a]	101%	-5.15%
C#C[C@]1(O)C=C[C@H]2[C@@H]3CCC4=CC(=O)CC[C@@H]4[C@H]3CC[C@@]21CC [Gestodene]		5.45%
CC(=O)Nc1ccc(OC[C@](C)(O)C(=O)Nc2ccc([N+](=O)[O-])c(C(F)(F)F)c2)cc1 [Andarine]	107%	0.274%
Cc1sc2c(c1C)C(c1ccc(Cl)cc1)=N[C@@H](CC(=O)Nc1ccc(O)cc1)c1nnc(C)n1-2	102%	-1.34%
O=C(O)CNC(=O)c1c(O)c2ccccc2n(Cc2ccccc2)c1=O	109%	-2.82%
CN1c2ccccc2C(NCCCCCCC(=O)O)c2ccc(Cl)cc2S1(=O)=O (configuration not stated) [Tianeptine-sodium-salt]	110%	0.274%
CNCC(O)c1ccc(O)cc1 (configuration not stated) [synephrine-hcl]	140%	-9.85%
C[C@H]1CNCCc2ccc(Cl)cc21 [lorcaserin-hcl]	99.3%	-2.48%
CC[C@@]1(O)C(=O)OCc2c1cc1n(c2=O)Cc2cc3ccccc3nc2-1 [Camptothecine]	33.6%	2.64%
N[C@@H]1C[C@H]1c1ccccc1 [tranylcypromine-2-pcpa-hcl]	109%	-1.34%
CN1CCCCC1Cn1cc(C(=O)c2cc([N+](=O)[O-])ccc2I)c2ccccc21 (configuration not stated)		32.3%
C[C@]12CC[C@H]3[C@@H](CC[C@@]45O[C@@H]4C(O)=C(C#N)C[C@]35C)[C@@H]1CC[C@@H]2O [Trilostane]	109%	-0.265%
